Some test systems named below: RPMI-8226 leukemia; OVCAR-8 ovarian; OVCAR-5 ovarian; OVCAR-4 ovarian; SK-OV-3 ovarian; IGROV1 ovarian; OVCAR-3 ovarian; HS 578T breast; NCI/ADR-RES ovarian; SR leukemia.
What all share (test): NCI-60 one-dose screen, 48 h (100 = growth as untreated, 0 = no growth, -100 = all killed)
What all share (conditions): 10 µM unless noted

The panel holds about 83,000 compounds, 20% with a hit somewhere; the sample as a whole holds those more often.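 How to read the values: 0–100, growth inhibition (40 = 60% inhibited); 0, no net growth; -100 to 0, cell death (-40 = 40% of starting cells died; -100 = all dead).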 A number with no mark means an inactive call. The source made the active and inactive calls. Rule for the calls: active = growth percent below 10; inactive = the rest.

In the case of `Brc1cccc(-c2cc(-c3ccc4nccnc4c3)[nH]n2)c1`, the growth was 20.3% [25 µM] in the assay on RPMI-8226 leukemia; 29.3% [25 µM] in the assay with OVCAR-8 ovarian; 38.2% [25 µM] in the assay with OVCAR-5 ovarian; 48.3% [25 µM] with OVCAR-4 ovarian; 33.2% [25 µM] with SK-OV-3 ovarian; 27.8% [25 µM] with IGROV1 ovarian. For the same molecule, the values for the growth with OVCAR-3 ovarian, in the assay with HS 578T breast and with NCI/ADR-RES ovarian were 4.18% [25 µM] (active), 13.7% [25 µM] and 2.03% [25 µM] (active), respectively.
For the molecule `Cc1ccc(C(=O)C2=Cc3cc4ccccc4n3Cc3cnnn32)cc1`, the growth in the assay with RPMI-8226 leukemia is 99.9%; in the assay on OVCAR-8 ovarian, 106%; with OVCAR-5 ovarian it was 96.2%; in the assay with OVCAR-4 ovarian, 104%; with SK-OV-3 ovarian, 99.6%; with IGROV1 ovarian, 104%. Further, the values for the growth in the assay on OVCAR-3 ovarian, in the assay with HS 578T breast and with NCI/ADR-RES ovarian were 109%, 94% and 108%, respectively.
In the case of `Fc1ccc(Nc2nc(NCCNc3ccnc4cc(Cl)ccc34)nc(N3CCOCC3)n2)cc1`, the growth in the assay with RPMI-8226 leukemia was 33.6%; with OVCAR-8 ovarian it was 74.7%; in the assay on OVCAR-5 ovarian, 105%; in the assay with OVCAR-4 ovarian, 61.1%; in the assay on SK-OV-3 ovarian, 91.6%; in the assay with IGROV1 ovarian it was 75.5%. The growth was 85.1% with OVCAR-3 ovarian, 70.2% with HS 578T breast and 77.8% in the assay on NCI/ADR-RES ovarian.
Regarding `COc1cc(-c2nn(-c3cccc(NC(=O)c4ccc(N5CCOCC5)c(C(F)(F)F)c4)c3)cc2-c2ccncc2)ccc1Cl`, the growth is 8.3% (active) in the assay with RPMI-8226 leukemia; 5.23% (active) in the assay with OVCAR-8 ovarian; 34.7% in the assay on OVCAR-5 ovarian; 52.3% in the assay on OVCAR-4 ovarian; 1.88% (active) in the assay on SK-OV-3 ovarian; 41.8% in the assay on IGROV1 ovarian. For the same molecule, the growth is -29.8% (active) with OVCAR-3 ovarian, -13.6% (active) with HS 578T breast and -7.13% (active) with NCI/ADR-RES ovarian.
`CC(C)CC1NC(C)(C)CO1` (centres undefined): the growth in the assay with RPMI-8226 leukemia was 103%; in the assay with OVCAR-8 ovarian, 105%; with OVCAR-5 ovarian it was 114%; in the assay on OVCAR-4 ovarian, 111%; in the assay with SK-OV-3 ovarian, 110%; in the assay on IGROV1 ovarian it was 112%. The growth with OVCAR-3 ovarian is 106%; in the assay on HS 578T breast, 142%; with NCI/ADR-RES ovarian it was 104%.
As for `O=C(NCCCNc1nccc(-n2ccc3cccnc32)n1)c1c(F)cccc1F`, the growth was 99.2% with SR leukemia; 107% in the assay with OVCAR-8 ovarian; 98.9% with OVCAR-5 ovarian; 94.9% with OVCAR-4 ovarian; 97.6% with IGROV1 ovarian; 109% in the assay on OVCAR-3 ovarian. The growth is 103% with HS 578T breast and 99.4% in the assay on NCI/ADR-RES ovarian.
With `Brc1ccc(-c2[nH]ncc2-c2c[nH]c3ccccc23)cc1`, the growth with RPMI-8226 leukemia is 81.8%; in the assay on OVCAR-8 ovarian it was 96.4%; with OVCAR-5 ovarian, 97.7%; in the assay on OVCAR-4 ovarian it was 86.3%; with SK-OV-3 ovarian it was 103%; in the assay with IGROV1 ovarian it was 91.1%. For the same molecule, the growth with OVCAR-3 ovarian is 97.3%; in the assay on HS 578T breast, 88.3%; in the assay with NCI/ADR-RES ovarian it was 101%.
In the case of `O=C(/C=C/c1ccccc1)c1cccc(O)c1`, the growth in the assay on SR leukemia was 6.27% (active); with OVCAR-4 ovarian, 106%; in the assay with SK-OV-3 ovarian, 104%; with IGROV1 ovarian, 82%; in the assay on HS 578T breast it was 110%; with NCI/ADR-RES ovarian it was 103%.
As to `COc1ccc(N2CCN(Cc3cc(C(=O)/C=C/c4c[nH]c5ccccc45)ccc3O)CC2)cc1`, the growth is 94.8% in the assay on RPMI-8226 leukemia; 95.5% in the assay on OVCAR-8 ovarian; 106% in the assay with OVCAR-5 ovarian; 93% in the assay on OVCAR-4 ovarian; 93.5% in the assay with SK-OV-3 ovarian; 109% in the assay on IGROV1 ovarian. The values for the growth in the assay on OVCAR-3 ovarian, with HS 578T breast and in the assay with NCI/ADR-RES ovarian were 114%, 105% and 106%, respectively.
Regarding `NC(=S)N/N=C(/CCN1CCCC1)CC(C1=C(O)C2=CCCCC2OC1=O)c1ccccc1` (centres undefined), the growth in the assay with RPMI-8226 leukemia is 73.9%; in the assay on OVCAR-8 ovarian, 88.2%; with OVCAR-5 ovarian it was 96.9%; in the assay on OVCAR-4 ovarian, 62.2%; in the assay on SK-OV-3 ovarian, 94.3%; with IGROV1 ovarian, 52.8%. In addition, the growth with OVCAR-3 ovarian is 21.8%; with HS 578T breast it was 96.7%; in the assay with NCI/ADR-RES ovarian, 40.4%.
`Cc1cc(C(C)(C)C)ccc1S`: the growth in the assay on SR leukemia is 93.4%; in the assay with OVCAR-8 ovarian, 111%; with OVCAR-4 ovarian it was 99.2%; in the assay on SK-OV-3 ovarian, 105%; in the assay with IGROV1 ovarian, 109%; in the assay on OVCAR-3 ovarian, 111%. The results for the growth in the assay with HS 578T breast and with NCI/ADR-RES ovarian were 101% and 112%, respectively.
Regarding `COc1cc(C2C3=C(COC3=O)Nc3cc4c(cc32)CCC4)cc2c1OCO2` (centres undefined), the growth with SR leukemia is 5.8% (active); in the assay with OVCAR-8 ovarian, 24.5%; in the assay on OVCAR-4 ovarian it was 43.5%; with SK-OV-3 ovarian, 17.4%; in the assay with IGROV1 ovarian, 23.2%; in the assay with OVCAR-3 ovarian, -47.9% (active). Moreover, the growth in the assay with HS 578T breast was 28.4%; in the assay with NCI/ADR-RES ovarian, -16.6% (active).
As for `Cn1c(=O)cc(NC(=O)CN2CCN(c3cc4c(cc3F)c(=O)c(C(=O)O)cn4C3CC3)CC2)[nH]c1=O`, the growth is 97.3% with RPMI-8226 leukemia; 98% in the assay on OVCAR-8 ovarian; 95.9% in the assay on OVCAR-5 ovarian; 96.9% in the assay with OVCAR-4 ovarian; 112% in the assay on SK-OV-3 ovarian; 101% in the assay on IGROV1 ovarian. For the same molecule, the growth is 99.5% in the assay with OVCAR-3 ovarian, 103% in the assay with HS 578T breast and 98.1% with NCI/ADR-RES ovarian.
Regarding `CCOC(=O)c1cn2c3c(cc(C)cc3c1=O)C(=O)/C(=C/c1ccccc1)C2`, the growth in the assay with RPMI-8226 leukemia was 110%; in the assay on OVCAR-8 ovarian, 82.1%; in the assay on OVCAR-5 ovarian, 90%; in the assay with OVCAR-4 ovarian, 88.1%; with SK-OV-3 ovarian, 82.3%; with IGROV1 ovarian, 93.2%. The growth in the assay on OVCAR-3 ovarian was 96.7%; in the assay on HS 578T breast, 103%; in the assay on NCI/ADR-RES ovarian, 93.9%.
Turning to `O=C1/C(=C/c2ccc(Cl)cc2)CN(C(=O)CCN2CCC(=NO)CC2)C/C1=C\c1ccc(Cl)cc1`, the growth in the assay on RPMI-8226 leukemia is -34.1% (active); in the assay on OVCAR-8 ovarian, -89.8% (active); with OVCAR-5 ovarian, -63.6% (active); in the assay on OVCAR-4 ovarian, -78.6% (active); with SK-OV-3 ovarian, -38.2% (active); in the assay on IGROV1 ovarian, -67.2% (active). Moreover, the values for the growth in the assay with OVCAR-3 ovarian, in the assay with HS 578T breast and with NCI/ADR-RES ovarian were -97.5% (active), -20.3% (active) and 1.6% (active), respectively.

The values above are taken from PubChem BioAssay (NCI).
